# NPC1 prom act – NPC1 promoter activation. Huh7 NPC1 promoter luciferase reporter, 24 h. Potency, µM (doses to about 9.22 µM), for the others: at the highest dose activation, usual class: activators. 320,000 tested, 2.4% active. AID 485313; also: % of control where 0% means no effect; nearly all actives have a fitted effect of over 60% in size
#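 NPC1 promoter–luciferase Huh7 cells; 24 h compound; luminescence.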
# SMN2 splice up – increases expression of the SMN2 splice variant; HEK293 SMN2-luciferase splicing reporter, luminescence, 30-36 h; Potency, µM (highest dose often 46.1 µM), for inactives: at the highest dose activity change, positive = activation, most hits filed as activators; 210,000 tested, 2.8% active; AID 1458; also: % of control where 0% means no effect; nearly all actives have a fitted effect of over 55% in size
#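 HEK293 cells carry an SMN2 […]–luciferase reporter in which exon 7 inclusion puts luciferase in frame. Cells were plated 10-12 h before compound addition, then incubated 30-36 h at 37C. ONE-Glo luminescence was read; sodium butyrate at 4.5 mM final served as control.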
# ELG1 genotox – genotoxicity induction in ELG1-luciferase HEK293T cells. AID 504466. HEK293T ELG1-luciferase reporter, luminescence, 16 h. 330,000 tested, 1.3% active. Potency, µM (titrated, usually from 46 µM), without a hit: top-dose activity change, positive = activation, usual class: activators; also: % of control where 0% means no effect; nearly all actives have a fitted effect of over 60% in size
#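 Cells (2,000/well) expressing the ELG1-luciferase fusion are dosed by pin tool and kept 16 hr at 37 °C, 5% CO2. Signal comes from ONE-Glo luciferase reagent after 30 min at room temperature.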
# Rab9 promoter act – Rab9 promoter activation | Huh7 Rab9 promoter-luciferase reporter, luminescence, 24 h | Potency, µM (doses to about 9.22 µM), for the others: top-dose activation, negative = inhibition, actives largely listed as activators | 320,000 tested, 2.8% active; also: % of control where 0% means no effect; nearly all actives have a fitted effect of over 60% in size
#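 Huh7 reporter line, Rab9 promoter upstream of luciferase. Compound exposure 24 h at 37 °C in reduced-serum medium with 10% FBS. Read-out: luminescence.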
# Luc counter – blocks Kinase-Glo luciferase, a counter-screen artifact. Q27757. Kinase-Glo luciferase, ATP luminescence, 8 min. Potency, µM (doses to about 38.3 µM), for inactives: at the top dose activity change, negative = inhibition, hits mostly inhibitors. 200,000 tested, 0.28% active; also: % is scaled to controls: 0 for no effect and ±100 for the full control effect; nearly all actives have a fitted effect of over 60% in size
#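 Light output from Kinase-Glo luciferase with luciferin and 10 uM ATP in 50 mM imidazole pH 7.2, KCl, MgCl2, Tween 20, BSA; compound pin-delivered, 8-min ambient incubation, then luminescence read.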
# FLuc counter – counter-screen for miR-21 project: firefly luciferase inhibitors or activators; Potency, µM (doses to about 57.5 µM), inactives show at the highest dose activity change, negative = inhibition, most hits filed as inhibitors; purified FLuc, Km substrates, luminescence inhibition; 360,000 tested, 6.9% active; AID 588342; P08659;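 also: plate controls were vehicle for no effect and reference inhibitor for full effect; nearly all actives have a fitted effect of over 55% in size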
# Target sequence (P08659 whole entry, looked up): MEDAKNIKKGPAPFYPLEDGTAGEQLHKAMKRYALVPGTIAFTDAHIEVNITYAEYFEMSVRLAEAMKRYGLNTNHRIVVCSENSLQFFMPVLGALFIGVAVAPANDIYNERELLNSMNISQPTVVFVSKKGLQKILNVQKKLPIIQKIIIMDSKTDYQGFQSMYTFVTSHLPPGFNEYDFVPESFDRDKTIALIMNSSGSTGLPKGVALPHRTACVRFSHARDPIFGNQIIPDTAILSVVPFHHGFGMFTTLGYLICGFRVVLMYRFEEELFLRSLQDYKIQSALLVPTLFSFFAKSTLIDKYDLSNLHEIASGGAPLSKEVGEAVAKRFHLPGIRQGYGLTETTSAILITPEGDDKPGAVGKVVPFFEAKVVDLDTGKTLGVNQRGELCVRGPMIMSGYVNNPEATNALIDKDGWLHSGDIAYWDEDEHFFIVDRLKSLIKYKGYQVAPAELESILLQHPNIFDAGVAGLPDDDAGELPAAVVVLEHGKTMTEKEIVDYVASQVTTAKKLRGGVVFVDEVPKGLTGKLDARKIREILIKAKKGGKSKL
#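 Purified P. pyralis luciferase (10nM final) with 10uM D-luciferin and 10uM ATP (Km levels) in 50mM Tris acetate pH 7.5, 10mM Mg acetate, 0.01% Tween-20, 0.05% BSA; qHTS 6-point titration, ~60 µM downward; luminescence read.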
# * marks the source's active call; other numbers are inactive results; ? = inconclusive; · = not tested or not shown. The list is not random: actives were taken first. Their share in the collection is about 7.5%. Calls follow the shape of the dose curve; as a rule, active = well fitted curve in the direction sought with a large enough effect; inconclusive = small, poorly fitted or top-dose-only effect, or another doubt; inactive = no such curve, though single readings can be large; an effect the other way counts as inactive or inconclusive. Potency is read from the fitted curve at half-maximal effect.
SMILES,NPC1 prom act,SMN2 splice up,ELG1 genotox,Rab9 promoter act,Luc counter,FLuc counter
CC1CCc2sc(C(=O)NCc3ccc(F)cc3)cc2C1 (stereo unspecified),0%,-8%,6%,18%,-2%,?
Cc1ccc(C(=O)C(C)OC(=O)c2ccccc2[N+](=O)[O-])cc1 (stereo unspecified),0.89µM*,13µM*,7.3µM*,1.6µM*,1%,1.1µM*
C/C(=N\OC(=O)c1ccc(Cl)cc1)c1nccs1,1%,-19%,1%,1%,-15%,0.48µM*
COc1ccccc1NC(=O)C1=C(C)Nc2c(C(=O)Nc3cccc(C)c3)cnn2C1c1ccccc1Cl (stereo unspecified),·,·,·,·,·,-2%
CC(C)c1ccc(C2c3c(-c4ccccc4O)n[nH]c3C(=O)N2CCc2ccccc2)cc1 (stereo unspecified),·,-3%,·,·,·,3%
Cc1nc2ccccc2n1CCc1nc2c3ccccc3nc(SCc3ccccc3F)n2n1,·,·,·,·,·,1%
Cc1cc(NC(=O)c2ccc(N3CCCC3)c([N+](=O)[O-])c2)no1,7%,10%,7%,12%,3%,-8%
O=C(/C=C/c1cccs1)N1CCCCC1,25%,18µM*,?,11%,-15%,?
COC(=O)CSc1nc2cc3c(cc2cc1C)OCCO3,-10%,1%,1%,9%,-1%,-15%
Cc1cc(C)n(-c2ccc(C(=O)Nc3ccc4c(c3)OCO4)cc2)n1,?,?,?,?,-12%,13µM*
CCOC(=O)c1ccc2c(c1)NCc1cccc(OC)c1O2,2.5µM*,·,?,2.8µM*,·,5.4µM*
CCOc1ccccc1CNC(=O)c1ccc(Cn2c(SCc3ccccc3)nc3cccnc32)cc1,·,-6%,·,·,·,2.7µM*
Cc1cc(C)n(-c2ccc(C(=O)Nc3ccc(S(=O)(=O)N(C)C)cc3)cc2)n1,-2%,-68%,-7%,0%,1%,4%
O=C(C1CC(=O)N(c2ccc(Cl)cc2)C1)N1CCOCC1 (stereo unspecified),0%,·,3%,-2%,·,0%
CCN=C1NN=C(c2cc(C)n(CCc3ccccc3)c2C)CS1,3%,-43%,?,-1%,6%,-16%
Cc1cccc(NC(=O)c2cc3ccccc3o2)c1,1.3µM*,13µM*,21µM*,1.4µM*,?,3.8µM*
CCSc1nnc(NC(=O)c2cnccn2)s1,8%,19%,9%,-1%,-3%,2%
O=C(Cn1c(=O)n(CCc2ccccc2)c(=O)c2cccnc21)Nc1ccc(F)cc1,·,-2%,·,·,·,-12%
O=C(O)C(=O)/C(=C\c1ccc([N+](=O)[O-])cc1)c1ccc2ccccc2n1,9%,13µM*,20%,?,0%,?
O=C(CSc1ncccn1)Nc1ccc2c(c1)CCC2,-5%,·,4%,23%,·,21µM*
Cc1cc(C)c2c(CN3CCCCC3)cc(=O)oc2c1,3%,·,8%,-1%,·,?
Cc1ccc(N2C(S)=C(C#N)C(=O)NC2c2ccco2)cc1 (stereo unspecified),-4%,7%,9%,2%,8%,?
O=C(Nc1ccc(Cl)cn1)c1ccc(COc2ccccc2Br)o1,28%,13µM*,5%,?,7%,?
N/C(=N\OC(=O)CCc1ccccc1)c1cccc(Br)c1,-5%,-6%,1%,0%,-4%,17µM*
